This is an account of results in PubChem BioAssay AID1347171 (National Center for Advancing Translational Sciences (NCATS), 2019).

Results filed as inconclusive are left out. Activity calls are given as the source filed them. The call rests on the fitted dose curve; in most records, active means well fitted inhibition curve with a large enough effect; inconclusive means small, poorly fitted or top-dose-only effect; inactive means no such curve, though single readings can be large or run the other way.

This test can be described thus: Orthogonal mCherry assay for qRT-PCR qHTS of selected Zika virus inhibitors. The following applies: Vero cells, ZIKV-mCherry infection imaging, 48-72 h; series mostly up to 32.6 µM; activity change, negative = inhibition: at the top concentration. From the text:
Description: Assay Submitters (PI): Avindra Nath, Ph.D., National Institute of Neurological Disorders and Stroke (NINDS), Bethesda, MD Radhakrishnan Padmanabhan, Ph.D., Georgetown University (GU), Washington D.C. Zika Virus causes congenital defects, including microcephaly and is associated with Guillain-Barre syndrome, eningoencephalitis and myelitis in infected adult. […] Using a target-based approach, we hope to establish a screening paradigm to uncover novel, cell-active NS2B-NS3 protease (Zika Virus) specific inhibitors from NCATS' collection of small molecules using qHTS. […] Four assay panel was created to identify potential Zika Virus inhibitors. Namely, (1) GU unlinked NS2B-NS3 AMC tagged protease qHTS, (2) GU unlinked NS2B-NS3 Rhodamine tagged protease qHTS, (3) NINDS linked NS2B-NS3 AMC tagged protease qHTS, (4) NINDS linked NS2B-NS3 Rhodamine tagged protease qHTS. Inhibitors of the Zika virus primary screens are confirmed using qRT-PCR secondary assays, mCherry orthogonal assay, and Vero cells viability counterscreen. Early Translation Branch (ETB) National Center for Advancing Translational Sciences (NCATS), Rockville, MD National Institute of Health (NIH), Bethesda, Maryland
384 well ZIKV-mCherry Assay: We have developed a new orthogonal imaging assay in 384-well plate format, which uses recombinant virus ZIKV-mCherry in Vero cells. Briefly, 30 microL of Vero cells derived from a green monkey cell line, were dispensed by Multidrop Dispenser into a clear solid bottom black 384 well plate (ultracarrier, Perkin Elmer LifeSciences) at a concentration of 5,000 cells per well. The plate was incubated overnight in a CO2 incubator at 37 degrees C. Compounds were delivered as a 126 nL DMSO solution by Kalypsys pintool transfer. Following compound transfer, 10 microL of ZIKV-mCherry was added at an MOI of 1 and incubated in a CO2 incubator for 48-72 hrs at 37 degrees C. After sufficient incubation of infected cells in test plates, 8 microL of 32% PFA was dispensed into assay plates to fix cells and incubated for 20 min at room temperature. Plates were washed 3 times with PBS using BioTek EL406 microplate washer/dispenser. After washing, 30 microL of PBS with 0.01% TX-100 containing Hoechst dye was dispensed into the each well of the plates for nuclear staining. 384-well plates were imaged on an automated, widefield high content imager (INCell 2200, GE Healthcare) using a 10x/0.45 NA lens and standard DAPI (nuclear stain) and mCherry (cy5) excitation and emission filters. The TIFFs were quantitated using the canned Multi Target Analysis protocol (GE Investigator Workstation software v3.7.2). Briefly, nuclei from the DAPI channel were identified using top hat segmentation and a sensitivity setting of 96 and minimum size area of 35 microm2. A recombinant Zika viral infection was monitored in the Cy5 channel (cells) using a 2 microm collar dilation from the nuclear bitmap. mCherry objects with an average nuclear RFU intensity above 450 (3 stdev above mean negative control wells) were considered "mcherry positive" and data was analyzed by percent infection rate.
Take `CC(C)c1onc(-c2c(Cl)cccc2Cl)c1COc1ccc(/C=C/c2cccc(C(=O)O)c2)c(Cl)c1`: the Potency was 25.1 µM (active).

In the case of `COc1cc2c(c(O)c1OC/C=C(\C)CC/C=C(/C)CCC=C(C)C)CN(C(CCC(=O)O)C(=O)O)C2=O` (centres undefined), the “activity change, negative = inhibition” value was -21.6% [at 16.3 µM] (inactive).

For the compound `Nc1ccn([C@@H]2O[C@H](CO)[C@@H](O)C2(F)F)c(=O)n1`, the “activity change, negative = inhibition” value is -78.4% (inactive).

On to `N#CC1C(=O)Nc2scc(-c3ccc(-c4ccccc4O)cc3)c2C1=O` (centres undefined), for which the “activity change, negative = inhibition” value is -51% (inactive).

As to `Oc1cc2ccccc2c2ccccc12`, the “activity change, negative = inhibition” value is 8.44% [at 65.2 µM] (inactive).

Consider `Cc1cc2c(C(C)C)c(O)c(O)c(C=O)c2c(O)c1-c1c(C)cc2c(C(C)C)c(O)c(O)c(C=O)c2c1O`, for which the “activity change, negative = inhibition” value was -104% (inactive).

For `Cc1cc(C(C#N)c2ccc(Cl)cc2)c(Cl)cc1NC(=O)c1cc(I)cc(I)c1O` (centres undefined), the “activity change, negative = inhibition” value was -28.4% (inactive).

For the compound `CN(Cc1ccc(C(=O)O)cc1)c1ccc(OCc2c(-c3c(Cl)cccc3Cl)noc2C2CC2)nc1C(F)(F)F`, the Potency is 14.1 µM (active).

With `CC(C)c1ccc2c(c1)c(SC(C)(C)C)c(CC(C)(C)C(=O)O)n2Cc1ccc(Cl)cc1`, the “activity change, negative = inhibition” value was -24.6% (inactive).

As for `CC(C)c1cc(C(C)C)c(CC(=O)NS(=O)(=O)Oc2c(C(C)C)cccc2C(C)C)c(C(C)C)c1`, the “activity change, negative = inhibition” value is -70.7% (inactive).

Regarding `CC[C@H](C)[C@H]1O[C@]2(CC[C@@H]1C)C[C@@H]1C[C@@H](C/C=C(\C)[C@@H](O[C@H]3C[C@H](OC)[C@@H](O[C@H]4C[C@H](OC)[C@@H](O)[C@H](C)O4)[C@H](C)O3)[C@@H](C)/C=C/C=C3\CO[C@@H]4[C@H](O)C(C)=C[C@@H](C(=O)O1)[C@]34O)O2`, the “activity change, negative = inhibition” value was 3.23% (inactive).

For `COc1ccc(NS(=O)(=O)c2ccc(NS(=O)(=O)c3ccc4c(c3)OCCO4)cc2)cc1`, the “activity change, negative = inhibition” value is -5.78% (inactive).

Consider `Oc1cccc(-c2c3nc(c(-c4cccc(O)c4)c4ccc([nH]4)c(-c4cccc(O)c4)c4nc(c(-c5cccc(O)c5)c5ccc2[nH]5)CC4)C=C3)c1`, for which the Potency is 7.08 µM (active).

`CC1(C)CCC(CN2CCN(c3ccc(C(=O)NS(=O)(=O)c4ccc(NCC5CCOCC5)c([N+](=O)[O-])c4)c(Oc4cnc5[nH]ccc5c4)c3)CC2)=C(c2ccc(Cl)cc2)C1`: the “activity change, negative = inhibition” value was 288% (inactive).

As for `CC1=C(C(=O)OCc2ccccc2)C(c2ccc(-c3ccccc3)cc2)NC(=O)N1CCCCCC(=O)O` (centres undefined), the “activity change, negative = inhibition” value is -69.4% (inactive).

As for `COc1cccc(-n2nc(C(=O)O)cc2-c2ccc(C3CCCCC3)c(Cl)c2)c1`, the Potency was 25.1 µM (active).

Turning to `Cc1cc(NC(=O)c2ccc(Cl)c(Cl)c2)ccc1-c1cc2ccccc2oc1=O`, the “activity change, negative = inhibition” value is 33.7% (inactive).

As for `CC(C)=CCc1c2c(c3occ(-c4ccc(O)c(O)c4)c(=O)c3c1O)C=CC(C)(C)O2`, the “activity change, negative = inhibition” value was -39% (inactive).

As to `Nc1ncnc2c([C@@H]3N[C@H](CO)[C@@H](O)[C@H]3O)c[nH]c12`, the Potency was 14.1 µM (active).

In the case of `Cc1ccc(-n2[nH]c(C)c(N=Nc3cccc(-c4cccc(C(=O)O)c4)c3O)c2=O)cc1C`, the “activity change, negative = inhibition” value was 539% (inactive).

In the case of `Cc1cccc(C)c1NS(=O)(=O)c1ccc(NS(=O)(=O)c2ccc3c(c2)OCCO3)cc1`, the Potency was 3.55 µM (active).

Take `O=C(Nc1ccc([N+](=O)[O-])cc1Cl)c1cc(Cl)ccc1O`: the “activity change, negative = inhibition” value is -81.4% (inactive).

In the case of `O=C1NC(=O)/C(=C/c2ccc3c(c2)OC(F)(F)O3)S1`, the “activity change, negative = inhibition” value was 0.686% (inactive).

As for `COc1c(C)c2c(c(O)c1C/C=C(\C)CCC(=O)O)C(=O)OC2`, the “activity change, negative = inhibition” value is -80.8% (inactive).
